Test results taken from the supplement of paper PMC10849652.
Targets with a hit are over-represented here; the source holds about 7,900 in all. About 0.6% of all pairs of compound and target were hits. Unmarked numbers belong to inactive results.

Tests used:
Test in all cases: log2 fold change, soluble protein after heating vs DMSO (PISA); higher = thermal stabilisation; K562 cells, 10 uM, 30 min; active = over 0.2 and 3.5 SD of the protein, either way, in both replicates (recomputed)
YWHAB = YWHAB (UniProt P31946)
Method in brief: (§1)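 Aliquots of K562 cells (2×10^6 cells/mL) treated with 10 μM compound for 30 min were heated for 3 min over 48°C-58°C. After pooling and extraction in PBS with 0.5% NP-40 at 4°C, soluble protein from a 21,000xg, 90 min spin was quantified by TMTpro 16plex LC-MS/MS with channel sums equalised. Thermal stability is expressed against control samples, from duplicates, as a log2 fold change.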

YWHAQ = YWHAQ (UniProt P27348)
YWHAQ, sequence (P27348 whole entry, looked up): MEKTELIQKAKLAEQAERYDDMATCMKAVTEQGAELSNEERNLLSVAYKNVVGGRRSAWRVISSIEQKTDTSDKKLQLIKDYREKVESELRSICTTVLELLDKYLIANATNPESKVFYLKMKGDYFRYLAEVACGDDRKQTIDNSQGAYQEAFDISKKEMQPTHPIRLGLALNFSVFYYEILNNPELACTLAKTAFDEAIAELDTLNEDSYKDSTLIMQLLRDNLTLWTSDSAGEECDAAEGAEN
Method in brief: as §1

YWHAZ [1] = molecular target: YWHAZ (UniProt P63104)
YWHAZ (UniProt P63104), sequence (P63104 whole entry, looked up): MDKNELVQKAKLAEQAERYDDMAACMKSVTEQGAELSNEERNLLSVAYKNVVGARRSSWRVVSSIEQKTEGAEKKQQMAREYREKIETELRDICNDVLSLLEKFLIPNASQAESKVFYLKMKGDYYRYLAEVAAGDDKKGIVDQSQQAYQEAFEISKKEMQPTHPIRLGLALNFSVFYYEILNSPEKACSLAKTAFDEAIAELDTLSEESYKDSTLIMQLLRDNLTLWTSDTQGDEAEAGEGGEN
Method in brief: as §1

YY1 = YY1 (UniProt P25490)
YY1, sequence (P25490 whole entry, looked up): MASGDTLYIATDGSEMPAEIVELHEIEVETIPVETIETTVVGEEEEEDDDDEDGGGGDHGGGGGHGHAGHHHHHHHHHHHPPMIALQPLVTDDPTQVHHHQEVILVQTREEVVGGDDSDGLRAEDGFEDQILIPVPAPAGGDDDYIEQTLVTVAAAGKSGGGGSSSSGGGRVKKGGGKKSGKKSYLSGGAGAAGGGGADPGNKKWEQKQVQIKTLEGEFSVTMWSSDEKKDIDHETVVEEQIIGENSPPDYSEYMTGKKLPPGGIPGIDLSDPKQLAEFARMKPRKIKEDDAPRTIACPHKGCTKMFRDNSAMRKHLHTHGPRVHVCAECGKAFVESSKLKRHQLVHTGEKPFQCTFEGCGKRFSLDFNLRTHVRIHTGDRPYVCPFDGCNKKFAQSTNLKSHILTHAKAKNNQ
Method in brief: as §1

ZADH2 = ZADH2 (UniProt Q8N4Q0)
ZADH2, sequence (Q8N4Q0 whole entry, looked up): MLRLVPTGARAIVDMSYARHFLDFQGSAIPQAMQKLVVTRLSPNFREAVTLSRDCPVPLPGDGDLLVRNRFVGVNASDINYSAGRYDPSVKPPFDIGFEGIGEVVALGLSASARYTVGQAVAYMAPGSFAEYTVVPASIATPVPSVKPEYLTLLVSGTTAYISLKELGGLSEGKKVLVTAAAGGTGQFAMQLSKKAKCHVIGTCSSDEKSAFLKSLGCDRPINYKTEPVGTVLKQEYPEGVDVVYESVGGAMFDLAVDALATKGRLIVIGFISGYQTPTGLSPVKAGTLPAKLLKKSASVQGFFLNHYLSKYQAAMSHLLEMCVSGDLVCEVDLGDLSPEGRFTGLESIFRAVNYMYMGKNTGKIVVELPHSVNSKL
Method in brief: as §1

ZBTB17 isoform 2 = ZBTB17 isoform 2 (UniProt Q13105)
Method in brief: as §1

ZBTB21 = ZBTB21 (UniProt Q9ULJ3)
Method in brief: as §1

ZBTB43 = ZBTB43 (UniProt O43298)
ZBTB43, sequence (O43298 whole entry, looked up): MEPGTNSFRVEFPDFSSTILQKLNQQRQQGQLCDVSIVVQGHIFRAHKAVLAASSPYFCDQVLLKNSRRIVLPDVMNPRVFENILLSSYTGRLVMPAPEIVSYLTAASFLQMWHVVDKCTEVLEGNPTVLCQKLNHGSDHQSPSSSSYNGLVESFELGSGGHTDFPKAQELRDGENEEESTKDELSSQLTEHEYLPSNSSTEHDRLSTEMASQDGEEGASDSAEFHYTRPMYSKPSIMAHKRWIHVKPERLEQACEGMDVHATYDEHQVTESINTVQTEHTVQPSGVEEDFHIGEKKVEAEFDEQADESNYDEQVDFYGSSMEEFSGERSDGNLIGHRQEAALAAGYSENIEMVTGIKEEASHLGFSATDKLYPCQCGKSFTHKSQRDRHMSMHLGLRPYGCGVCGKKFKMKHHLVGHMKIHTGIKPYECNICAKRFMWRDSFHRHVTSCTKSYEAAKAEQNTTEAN
Method in brief: as §1

ZC3H18 = ZC3H18 (UniProt Q86VM9)
ZC3H18, sequence (Q86VM9 whole entry, looked up): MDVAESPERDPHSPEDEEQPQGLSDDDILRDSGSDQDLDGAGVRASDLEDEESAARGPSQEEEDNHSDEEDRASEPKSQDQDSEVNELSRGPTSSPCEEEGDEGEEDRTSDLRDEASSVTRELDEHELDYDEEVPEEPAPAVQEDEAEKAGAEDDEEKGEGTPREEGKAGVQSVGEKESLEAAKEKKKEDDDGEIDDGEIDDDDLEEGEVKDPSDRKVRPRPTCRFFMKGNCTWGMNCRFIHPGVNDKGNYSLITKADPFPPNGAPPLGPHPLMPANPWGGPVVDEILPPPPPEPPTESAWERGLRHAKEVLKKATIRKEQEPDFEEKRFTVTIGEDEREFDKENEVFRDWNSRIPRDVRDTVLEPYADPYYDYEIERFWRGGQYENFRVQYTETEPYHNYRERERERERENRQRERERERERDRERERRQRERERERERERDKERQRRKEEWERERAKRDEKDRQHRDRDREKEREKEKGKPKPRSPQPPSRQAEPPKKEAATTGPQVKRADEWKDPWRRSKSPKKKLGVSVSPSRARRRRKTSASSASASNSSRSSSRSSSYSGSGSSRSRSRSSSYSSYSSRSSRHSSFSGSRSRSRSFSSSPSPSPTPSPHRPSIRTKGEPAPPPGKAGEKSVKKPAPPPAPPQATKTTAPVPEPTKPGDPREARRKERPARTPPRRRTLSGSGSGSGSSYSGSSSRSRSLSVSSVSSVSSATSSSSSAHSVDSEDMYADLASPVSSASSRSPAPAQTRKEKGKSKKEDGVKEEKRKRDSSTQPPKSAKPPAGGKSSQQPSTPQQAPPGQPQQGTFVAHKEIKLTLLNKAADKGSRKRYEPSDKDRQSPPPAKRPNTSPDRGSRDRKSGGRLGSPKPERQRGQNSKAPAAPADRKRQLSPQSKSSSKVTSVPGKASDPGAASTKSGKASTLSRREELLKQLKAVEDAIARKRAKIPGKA
Method in brief: as §1

ZC3H8 = ZC3H8 (UniProt Q8N5P1)
ZC3H8, sequence (Q8N5P1 whole entry, looked up): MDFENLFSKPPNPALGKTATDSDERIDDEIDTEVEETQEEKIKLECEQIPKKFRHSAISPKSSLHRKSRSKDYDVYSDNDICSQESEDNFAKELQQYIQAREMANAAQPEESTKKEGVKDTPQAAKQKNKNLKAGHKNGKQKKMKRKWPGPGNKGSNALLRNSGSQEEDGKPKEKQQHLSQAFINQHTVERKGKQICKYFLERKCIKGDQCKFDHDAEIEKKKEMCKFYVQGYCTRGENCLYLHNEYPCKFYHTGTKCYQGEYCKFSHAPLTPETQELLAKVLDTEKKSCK
Method in brief: as §1

ZC3HC1 = ZC3HC1 (UniProt Q86WB0)
ZC3HC1, sequence (Q86WB0 whole entry, looked up): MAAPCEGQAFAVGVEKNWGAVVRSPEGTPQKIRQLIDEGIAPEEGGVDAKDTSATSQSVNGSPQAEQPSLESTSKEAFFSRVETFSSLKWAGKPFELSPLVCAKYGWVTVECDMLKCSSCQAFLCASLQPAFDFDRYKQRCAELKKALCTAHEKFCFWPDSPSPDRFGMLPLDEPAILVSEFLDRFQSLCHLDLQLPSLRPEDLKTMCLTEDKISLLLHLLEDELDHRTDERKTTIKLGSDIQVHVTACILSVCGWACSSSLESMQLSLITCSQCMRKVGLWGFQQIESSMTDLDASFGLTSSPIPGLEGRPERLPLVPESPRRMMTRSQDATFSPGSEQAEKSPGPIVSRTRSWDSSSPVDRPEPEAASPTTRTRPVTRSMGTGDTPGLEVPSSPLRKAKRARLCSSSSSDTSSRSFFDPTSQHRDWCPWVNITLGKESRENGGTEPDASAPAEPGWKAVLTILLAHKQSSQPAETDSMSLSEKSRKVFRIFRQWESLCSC
Method in brief: as §1

ZCCHC9 = ZCCHC9 (UniProt Q8N567)
ZCCHC9, sequence (Q8N567 whole entry, looked up): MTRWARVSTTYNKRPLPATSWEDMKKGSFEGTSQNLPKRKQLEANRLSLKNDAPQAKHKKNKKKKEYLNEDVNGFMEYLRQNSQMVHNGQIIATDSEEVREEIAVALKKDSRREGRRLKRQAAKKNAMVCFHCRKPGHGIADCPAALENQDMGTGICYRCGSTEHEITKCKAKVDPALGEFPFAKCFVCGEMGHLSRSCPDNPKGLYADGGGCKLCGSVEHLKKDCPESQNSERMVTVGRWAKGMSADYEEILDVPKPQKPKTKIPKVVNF
Method in brief: as §1

ZDHHC17 = ZDHHC17 (UniProt Q8IUH5)
Method in brief: as §1

ZDHHC20 = ZDHHC20 (UniProt Q5W0Z9)
Method in brief: as §1

ZDHHC5 = ZDHHC5 (UniProt Q9C0B5)
Method in brief: as §1

ZDHHC7 isoform 2 = ZDHHC7 isoform 2 (UniProt Q9NXF8)
ZDHHC7 isoform 2, sequence (Q9NXF8 whole entry, looked up, canonical isoform): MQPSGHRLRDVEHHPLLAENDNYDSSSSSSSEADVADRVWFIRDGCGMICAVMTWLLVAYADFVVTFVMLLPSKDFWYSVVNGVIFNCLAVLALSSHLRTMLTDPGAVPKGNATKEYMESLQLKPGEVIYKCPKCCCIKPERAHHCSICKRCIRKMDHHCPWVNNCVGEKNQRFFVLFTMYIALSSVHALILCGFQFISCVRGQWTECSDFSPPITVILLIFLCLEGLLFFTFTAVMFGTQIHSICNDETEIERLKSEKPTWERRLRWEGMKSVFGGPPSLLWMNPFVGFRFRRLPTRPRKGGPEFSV
Method in brief: as §1

ZCCHC17 = ZCCHC17 (UniProt Q9NP64)
ZCCHC17, sequence (Q9NP64 whole entry, looked up): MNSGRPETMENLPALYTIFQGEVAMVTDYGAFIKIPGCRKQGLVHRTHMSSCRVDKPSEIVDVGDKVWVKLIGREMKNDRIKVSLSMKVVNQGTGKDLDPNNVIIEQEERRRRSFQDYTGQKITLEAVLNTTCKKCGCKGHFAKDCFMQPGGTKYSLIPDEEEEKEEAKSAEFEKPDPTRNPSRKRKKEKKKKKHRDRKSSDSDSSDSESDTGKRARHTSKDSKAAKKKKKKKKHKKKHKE
Method in brief: as §1

ZDHHC8 isoform 3 = ZDHHC8 isoform 3 (UniProt Q9ULC8)
Method in brief: as §1

YWHAZ [2] = molecular target: YWHAZ (UniProt E7ESK7)
Method in brief: as §1

ZDHHC6 = ZDHHC6 (UniProt Q9H6R6)
ZDHHC6, sequence (Q9H6R6 whole entry, looked up): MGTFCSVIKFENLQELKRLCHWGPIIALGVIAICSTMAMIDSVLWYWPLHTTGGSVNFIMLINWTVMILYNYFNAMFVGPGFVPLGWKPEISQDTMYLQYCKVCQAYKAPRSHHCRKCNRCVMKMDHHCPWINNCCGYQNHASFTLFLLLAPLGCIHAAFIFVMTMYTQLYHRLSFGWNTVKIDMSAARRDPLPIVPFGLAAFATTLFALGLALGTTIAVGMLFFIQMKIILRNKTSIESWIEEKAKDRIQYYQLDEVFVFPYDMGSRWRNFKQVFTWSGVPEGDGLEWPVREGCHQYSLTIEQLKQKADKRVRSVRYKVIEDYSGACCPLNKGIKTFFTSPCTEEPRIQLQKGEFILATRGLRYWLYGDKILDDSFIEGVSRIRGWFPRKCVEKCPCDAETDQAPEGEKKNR
Method in brief: as §1

Row | SMILES | log2 fold change (YWHAB) | log2 fold change (YWHAQ) | log2 fold change (YWHAZ [1]) | log2 fold change (YY1) | log2 fold change (ZADH2) | log2 fold change (ZBTB17 isoform 2) | log2 fold change (ZBTB21) | log2 fold change (ZBTB43) | log2 fold change (ZC3H18) | log2 fold change (ZC3H8) | log2 fold change (ZC3HC1) | log2 fold change (ZCCHC9) | log2 fold change (ZDHHC17) | log2 fold change (ZDHHC20) | log2 fold change (ZDHHC5) | log2 fold change (ZDHHC7 isoform 2) | log2 fold change (ZCCHC17) | log2 fold change (ZDHHC8 isoform 3) | log2 fold change (YWHAZ [2]) | log2 fold change (ZDHHC6)
1 | CC(C)c1cnn2c(NCc3ccccc3)cc(NCCCCCCN)nc12 | 0.014 | -0.026 | 0.052 | -0.24 (active) | -0.019 | 0.054 | -0.027 | 0.138 | -0.122 | 0.177 | -0.151 | 0.004 | -0.061 | -0.229 | 0.007 | -0.008 |  |  |  | 
2 | CON(C)C(=O)N1N=C(c2cc(F)ccc2F)S[C@@]1(CCCN)c1ccccc1 [filanesib] | -0.044 | -0.086 | -0.027 | -0.006 | 0.065 | -0.026 | 0.075 | -0.024 | 0.217 | 0.191 | -0.042 | 0.527 (active) | -0.219 | 0.008 | 0.048 |  | 0.565 (active) |  |  | 
3 | Nc1ccccc1NC(=O)c1ccc(CNC(=O)OCc2cccnc2)cc1 [entinostat] | -0.042 | 0.116 | 0.032 | 0.053 | -0.04 | -0.14 | -0.074 | -0.091 | 0.021 | -0.141 | 0.1 | -0.112 | -0.047 | 0.045 | -0.034 |  | 0.081 |  |  | 
4 | CN1CCN(c2nc(C3=C(c4c[nH]c5ccccc45)C(=O)NC3=O)c3ccccc3n2)CC1 [sotrastaurin] | 0.031 | -0.043 | -0.01 | -0.092 | -0.015 | 0.03 | 0.022 | 0.027 | -0.11 | 0.025 | -0.178 | 0.243 | 0.099 | 0.015 | -0.069 |  | -0.095 |  |  | 
5 | CCN(CC)Cc1ccc2cc(COC(=O)Nc3ccc(C(=O)NO)cc3)ccc2c1 [givinostat] | -0.026 | -0.039 | -0.001 | 0.02 | -0.066 | -0.011 | -0.045 | -0.006 | 0.106 | -0.106 | 0.031 | 0.038 | 0.113 | -0.167 | -0.001 | 0.011 |  |  |  | 
6 | Cc1cn(-c2cc(NC(=O)c3ccc(C)c(Nc4nccc(-c5cccnc5)n4)c3)cc(C(F)(F)F)c2)cn1 [nilotinib] | 0.039 | 0.018 | 0.04 | -0.033 | 0.04 |  | 0.023 | -0.157 | 0.099 | 0.016 | -0.052 | -0.046 | -0.004 | 0.016 | 0.091 | 0.104 |  | 0.086 |  | 
7 | CN(C)CC(=O)Nc1ccc2[nH]c(=O)c3ccccc3c2c1 | -0.033 | 0.16 | 0.009 | -0.047 | 0.02 |  | 0.018 | -0.07 | -0.039 | -0.047 | 0.089 | -0.125 | -0.005 | -0.026 | -0.032 | 0.057 | -0.059 |  |  | 
8 | c1cc(OCCN2CCCCC2)cc(-c2n[nH]c3ccc(-c4nnc[nH]4)cc23)c1 | -0.019 | 0.105 | 0.05 | -0.052 | -0.017 |  |  | -0.026 | -0.147 | -0.104 | -0.046 | -0.067 | 0.068 | 0.053 | -0.076 | -0.191 |  |  | 0.095 | -0.005
9 | CN1CCC(CNc2ccc3ncc(-c4cccc(OC(F)(F)F)c4)n3n2)CC1 | -0.042 | 0.585 | 0.035 | -0.21 | 0.023 |  | -0.149 | 0.032 | -0.044 | 0.397 (active) | -0.402 (active) | 0.181 | 0.065 | 0.035 | 0.31 (active) | -0.415 (active) |  |  |  | 0.011
10 | Cc1ccc(NC(=O)c2cccc(C(C)(C)C#N)c2)cc1Nc1ccc2ncn(C)c(=O)c2c1 | 0.016 | 0.184 | 0.025 | 0.035 | 0.453 (active) | 0.018 | -0.03 | 0.004 | 0 | -0.021 | 0.011 | -0.227 | 0.076 | -0.067 | 0.048 |  | -0.065 |  |  | 
11 | CCn1c(C(=O)N(C2CC2)C2CC2)cc2c3c(ncn3C)c(Nc3cc(C)n(C)n3)nc21 | 0.027 | 0.039 | 0.017 | 0.044 | 0.154 | 0.005 | -0.038 | -0.033 | 0.018 | -0.034 | -0.059 | 0.003 | -0.061 | -0.023 | -0.012 | 0.011 |  |  |  | 
12 | Cc1cc(Nc2cc(CN3CCOCC3)c3nc(C)c(Cc4ccc(Cl)cc4F)n3n2)n[nH]1 [gandotinib] | -0.25 (active) | -0.071 | 0.084 | -0.012 | 0.128 |  | 0.074 | 0.043 | 0.017 | 0.15 | -0.157 | 0.265 | 0.052 | 0.018 | -0.041 | 0.034 |  |  |  | -0.018
